Experimental data taken from PubChem BioAssay.
The source made the active and inactive calls.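 The calls were made as follows, unless noted: active = a full or partial loss of lipid-probe fluorescence in the fish gall bladder, intestine or both, judged by eye; inactive = no fluorescence loss, or compound toxic to the fish.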

Key:
[1] = inhibitors of TNFa-induced NFkB p65 translocation, primary screen, imaging, HUVEC, MLSMR starter and 10KST1 sets (AID 438;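 active = inhibition above 20% together with a positive visual image hit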;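 also: compound added about 3h40 before a 20 min TNFalpha stimulation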;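 as to inhibition: signal is the nuclear over cytoplasmic p65 intensity ratio per well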); details: HUVEC TNFa-induced p65 nuclear translocation; cell count: measured here: nuclei count (cytotoxicity indicator), at 2.08 µM; inhibition: at 2 µM, stronger effect = higher value, 0% TNFa-plus-vehicle, 100% no-TNFa wells
[2] = reduction of polyQ htt aggregates in cells – imaging, exon1htt(103Q)mCFP cells, high-content imaging, primary screen (AID 483;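 active = visual image review flags a hit and inhibition of aggregation exceeds 20%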;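 also: compound exposure lasted 3 days before fixation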;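 as to nuclei count: percent of the per-plate median nuclei count of sample wells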); details: exon1htt(103Q)mCFP cell line, aggregate imaging, at 2 µM; inhibition of aggregation: stronger effect = higher value; nuclei count: measured here: cell count, toxicity
[3] = endothelial E-selectin expression blockers – imaging, HUVEC, immunofluorescence, MLSMR starter and 10KST1 sets, primary screen (AID 487;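 active = visually confirmed hit in the image check and inhibition above 20%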;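 as to inhibition: signal is fraction of cell area covered by stained E-selectin grains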;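 as to nuclei count: 100% = median nuclei count of all wells on the same plate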); details: HUVEC TNFalpha-induced E-selectin immunofluorescence imaging, at 2 µM; inhibition: stronger effect = higher value; nuclei count: measured here: cell number, toxicity
[4] = Primary imaging screen for DUSP6 inhibitors that restore phospho-Erk in transfected HeLa cells, chemical complementation (AID 609;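 active = compounds giving at least 50% inhibition in the cell-based MKP-3 phosphatase rescue imaging test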;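 as to inhibition: phospho-Erk level distribution per well compared with pooled transfected vehicle control wells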); details: HeLa MKP-3 transfected, phospho-Erk imaging KS statistic, at 10 µM, cells stimulated with TPA for 15 min
[5] = molecular target: Dual specificity protein phosphatase 6 (Homo sapiens) (UniProt Q16828); test: as above; details: HeLa MKP-3 transfected, phospho-Erk imaging KS statistic; at 10 µM; stronger effect = higher value; cells stimulated with TPA for 15 min
[6] = molecular target: Voltage-gated potassium channel subunit beta-2 (Rattus norvegicus) (UniProt P62483); test: inhibitors of rat Kvbeta2 reductase activity – biochemical, NADPH fluorescence, primary screen (AID 622;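 active = fluorescence slope higher than the sample average by over 3 SD, cut at about -0.22 in these data, passing the limit was not always enough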;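 also: slope of raw intensity against log time taken from 70 to 1610 s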); details: recombinant KvBeta, 4-cyanobenzaldehyde reduction, at 10 µM, stronger effect = higher value
[7] = molecular target: Voltage-gated potassium channel subunit beta-2 (Rattus norvegicus) (UniProt P62483); test: enhancers of rat Kvbeta2 NADPH turnover – biochemical, NADPH fluorescence, primary screen (AID 623;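 active = NADPH fluorescence slope more negative than the mean of all samples by about 3 SD, 99.7% confidence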;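 also: fluorescence intensity change per second fitted from 20 to 320 s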); details: Recombinant KvBeta, NADPH fluorescence decrease slope, 10 min; at 10 µM; stronger effect = lower value
[8] = molecular target: Muscarinic acetylcholine receptor M4 (Homo sapiens) (UniProt P08173); test: M4-linked GIRK flux change, two-sided – cell-based, HEK293 M4/GIRK, thallium flux, BTC-AM, M4 allosteric agonist project, primary screen (AID 625;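 active = fluorescence slope after compound addition differing from the mean of all tested samples at 99.7% confidence, mostly higher but some lower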;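 also: thallium influx through GIRK channels coupled to M4 in HEK293 cells with BTC-AM dye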); details: at 10 µM, actives lie on both sides
[9] = inhibitors of larval lipid processing in zebrafish, primary screen, whole organism, PED6 fluorescence, gall bladder and intestine (AID 686); details: Zebrafish larvae PED6 lipid processing, fluorescence scoring; screened at 20 µM (by protocol);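 also: larvae 5 to 7 days old with five fish per well; signal comes from phospholipase A2 cleavage of quenched PED6 carried via bile; overnight exposure to compound and PED6 before scoring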
[10] = loss of swimming-algae plug formation – whole organism, Chlamydomonas reinhardtii, WT vs cilia-less mutant, absorbance, 96-well, primary screen (AID 463189;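 active = inhibition at or above 50% relative to wild type and mutant plate controls; inactive = inhibition below 50%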;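 also: 0% = wild type cc124 cells in DMSO and 100% = ciliumless bld1 mutant cells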); details: Chlamydomonas reinhardtii gravitaxis, OD600 absorbance, 2 days; at 10 µM; stronger effect = higher value
[11] = blockers of RIG-like receptor reporter activation – cell-based, Sendai virus stimulus, luciferase, 10K MLSCN set, TLR/RLR signaling modifier project, primary screen (AID 602276;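 active = inhibition at or above 50% at 10 µM; inactive = inhibition below 50%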;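 also: firefly luciferase from ISG56 promoter only with Renilla not read in this screen; 0% = Sendai virus plus DMSO and 100% = medium plus DMSO without virus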); details: HEK293 RL24 IRF3 luciferase reporter, at 10 µM, stronger effect = higher value
[12] = TLR3 IRF3 reporter activation blockers – cell-based, poly I:C stimulus, luciferase, 10K MLSCN set, primary screen (AID 602277;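 active = inhibition of the reporter signal at or above 50%; inactive = inhibition below 50%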); details: HEK293-TLR3 RL24 IRF3 luciferase reporter, at 10 µM, stronger effect = higher value
[13] = measured here: cell density z-score
[14] = measured here: nuclear c-Myc green intensity z-score
[15] = measured here: nuclear pErk red intensity z-score, stronger effect = higher value

Chain of Dual specificity protein phosphatase 6 (Homo sapiens) (Q16828 whole entry, looked up): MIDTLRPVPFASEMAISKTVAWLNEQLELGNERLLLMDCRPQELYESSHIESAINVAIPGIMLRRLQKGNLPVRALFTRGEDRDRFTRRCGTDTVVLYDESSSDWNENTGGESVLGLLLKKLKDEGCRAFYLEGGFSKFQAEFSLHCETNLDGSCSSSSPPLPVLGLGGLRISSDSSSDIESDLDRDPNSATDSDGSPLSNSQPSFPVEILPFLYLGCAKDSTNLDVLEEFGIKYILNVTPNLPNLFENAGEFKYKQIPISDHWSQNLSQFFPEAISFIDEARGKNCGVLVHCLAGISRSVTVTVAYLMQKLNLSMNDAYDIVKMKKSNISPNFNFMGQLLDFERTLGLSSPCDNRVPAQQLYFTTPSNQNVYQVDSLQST
Chain of Voltage-gated potassium channel subunit beta-2 (Rattus norvegicus) (P62483 whole entry, looked up): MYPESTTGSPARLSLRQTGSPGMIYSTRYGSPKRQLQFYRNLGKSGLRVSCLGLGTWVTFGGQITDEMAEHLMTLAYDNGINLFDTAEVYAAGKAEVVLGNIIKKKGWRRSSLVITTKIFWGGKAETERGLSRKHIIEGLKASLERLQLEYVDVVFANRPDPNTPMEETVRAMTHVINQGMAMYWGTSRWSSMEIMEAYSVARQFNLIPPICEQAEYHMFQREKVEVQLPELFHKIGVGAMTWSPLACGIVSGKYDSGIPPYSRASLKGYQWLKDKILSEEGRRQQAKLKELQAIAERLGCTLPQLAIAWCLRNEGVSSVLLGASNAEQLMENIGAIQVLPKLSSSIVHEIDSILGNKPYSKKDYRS
Chain of Muscarinic acetylcholine receptor M4 (Homo sapiens) (P08173 whole entry, looked up): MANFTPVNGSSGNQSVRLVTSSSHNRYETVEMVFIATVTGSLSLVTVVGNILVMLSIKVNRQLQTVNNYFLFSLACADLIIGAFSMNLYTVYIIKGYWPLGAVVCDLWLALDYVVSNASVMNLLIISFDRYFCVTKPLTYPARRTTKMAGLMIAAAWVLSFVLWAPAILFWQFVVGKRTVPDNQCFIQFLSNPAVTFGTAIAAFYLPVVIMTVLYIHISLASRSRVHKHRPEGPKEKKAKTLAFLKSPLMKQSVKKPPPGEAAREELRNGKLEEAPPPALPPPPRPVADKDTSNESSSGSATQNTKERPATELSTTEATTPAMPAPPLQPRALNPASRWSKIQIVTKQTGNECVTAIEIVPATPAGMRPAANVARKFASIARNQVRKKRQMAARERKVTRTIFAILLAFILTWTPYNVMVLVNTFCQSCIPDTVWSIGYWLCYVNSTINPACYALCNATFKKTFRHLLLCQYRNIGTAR

| Compound | cell count [1] | inhibition [1] | inhibition of aggregation [2] | nuclei count [2] [%] | inhibition [3] | nuclei count [3] [%] | z-score [4, 13] | z-score [4, 14] | z-score [4, 15] | inhibition [5] | fluorescence slope [6] | NADPH fluorescence slope [7] | fluorescence slope [8] | outcome [9] | inhibition [10] | inhibition [11] | inhibition [12] |
| --- | --- | --- | --- | --- | --- | --- | --- | --- | --- | --- | --- | --- | --- | --- | --- | --- | --- |
| N#C/C(C(=O)NCc1ccco1)=C1/SC(Cc2ccc(F)cc2)C(=O)N1c1ccccc1 (stereo not drawn) | 598 | 4.7% (inactive) | -63.4% (inactive) | 75.6 | -13.2% (inactive) | 108 | 0.348 | 0.139 | 0.51 | -2.09% (inactive) | -0.437 (inactive) | -2.8e-05 (inactive) | 0.00419 (inactive) | inactive; toxic | -7.54% (inactive) | 11.5% (inactive) | 20.4% (inactive) |
| O=S(=O)(NCc1cccnc1)c1cccc2nsnc12 | 643 | -2.6% (inactive) | -2.4% (inactive) | 125 | -80.9% (inactive) | 137 | -0.856 | 1.61 | 0.356 | -3.97% (inactive) | -0.482 (inactive) | -5e-05 (inactive) | 0.00583 (inactive) | inactive | -1.56% (inactive) | 15.1% (inactive) | 21.7% (inactive) |
| Clc1ccc(-n2ncc3c(NCCCn4ccnc4)ncnc32)cc1 | 618 | -10.7% (inactive) | -16.9% (inactive) | 105 | -41.4% (inactive) | 129 | -0.368 | 0.856 | 1.02 | 1.42% (inactive) | -0.386 (inactive) | -5.7e-05 (inactive) | 0.00622 (inactive) | inactive | -3.19% (inactive) | -0.733% (inactive) | -33.8% (inactive) |
| CCn1nc(NC(=O)c2cccnc2)c2cc3ccccc3nc21 | 522 | -0.4% (inactive) | -3.3% (inactive) | 104 | -29.4% (inactive) | 133 | 0.0666 | 1.36 | -0.336 | -6.48% (inactive) | -0.423 (inactive) | -3.9e-05 (inactive) | 0.00509 (inactive) | inactive | 3.52% (inactive) | 10.7% (inactive) | -6.02% (inactive) |
| Cc1nc2sc(C#N)c(N)c2c2c1CCCC2 | 603 | 0.2% (inactive) | -143% (inactive) | 3.6 | 0.2% (inactive) | 96.3 | -2.36 | 2.17 | -1.05 | 9.07% (inactive) | -0.0248 (active) | -1e-05 (inactive) | 0.00523 (inactive) | inactive | 3.68% (inactive) | -2.92% (inactive) | -41.1% (inactive) |
| Cn1c(SCC(=O)N2CCOCC2)nnc1-c1cccc(NC(=O)c2ccccc2F)c1 | 576 | -2.8% (inactive) | -17.6% (inactive) | 115 | 17.5% (inactive) | 107 | -2.39 | 0.78 | -0.11 | 1.63% (inactive) | -0.578 (inactive) | -5.9e-05 (inactive) | 0.00616 (inactive) | inactive | 20.3% (inactive) | 13.9% (inactive) | 22.5% (inactive) |
| Cc1c(O)c(CN2CCCCC2)cc2c3c(c(=O)oc12)CCC3 | 706 | -5.5% (inactive) | 2.7% (inactive) | 106 | -1.4% (inactive) | 130 | 0.172 | -1.04 | -0.433 | -10.6% (inactive) | -0.00734 (inactive) | -1.2e-06 (inactive) | 0.00439 (inactive) | inactive | 1.32% (inactive) | 12.6% (inactive) | 14.9% (inactive) |
| CCOC(=O)C1=C(CSc2nc(C)cc(C)c2C#N)OC(N)=C(C#N)C1c1cccs1 (stereo not drawn) | 502 | 7.3% (inactive) | -14.2% (inactive) | 102 | -103% (inactive) | 95 | 0.722 | -1.39 | -0.564 | -2.47% (inactive) | -0.493 (inactive) | -2.9e-05 (inactive) | 0.00829 (inactive) | inactive | 8.41% (inactive) | 13.2% (inactive) | 23.4% (inactive) |
| c1ccc2c(c1)[nH]c1c(N3CCC4(CC3)OCCO4)ncnc12 | 543 | -0.4% (inactive) | -24.1% (inactive) | 94.4 | -72.3% (inactive) | 119 | -0.995 | 0.207 | -1.27 | -6.59% (inactive) | -0.384 (inactive) | -3.4e-05 (inactive) | 0.00574 (inactive) | inactive | -1.55% (inactive) | 2.08% (inactive) | -40% (inactive) |
| CC(=O)c1c(OCC(=O)O)ccc2c(C)cc(=O)oc12 | 717 | 0.3% (inactive) | 10.5% (inactive) | 97.8 | -27.6% (inactive) | 126 | -0.71 | 0.597 | -0.576 | 5.95% (inactive) | -0.455 (inactive) | -6.6e-05 (inactive) | 0.00563 (inactive) | inactive | 19.8% (inactive) | 16.9% (inactive) | 17.3% (inactive) |
| Cn1c(=O)c2c(nc(Br)n2CCSc2ncccn2)n(C)c1=O | 606 | -12.8% (inactive) | 5.2% (inactive) | 103 | -13.4% (inactive) | 150 | 0.427 | -0.0194 | -1.04 | 21.4% (inactive) | -0.364 (inactive) | -1.4e-05 (inactive) | 0.00613 (inactive) | inactive | 36.1% (inactive) | 5.45% (inactive) | 6.81% (inactive) |
| CCOC(=O)c1c(-c2cccs2)csc1NC(=O)CCCC(=O)O | 550 | -0.4% (inactive) | -5% (inactive) | 110 | -22.1% (inactive) | 106 | 0.00511 | -0.304 | -0.262 | -5.81% (inactive) | -0.427 (inactive) | -5.3e-05 (inactive) | 0.00466 (inactive) | inactive | 16.8% (inactive) | 15.6% (inactive) | 21.7% (inactive) |
| CC(O)c1n(C)c(Cl)c[n+]1C (stereo not drawn) | 674 | -10% (inactive) | -4% (inactive) | 103 | -67.2% (inactive) | 134 | -2.1 | -0.307 | 2.29 | 18.6% (inactive) | -0.454 (inactive) | -4.6e-05 (inactive) | 0.0053 (inactive) | inactive | -6.3% (inactive) | 17% (inactive) | 10.8% (inactive) |
| COc1ccccc1N=Cc1nc(-c2ccccc2)oc1OC(C)=O | 451 | -8.2% (inactive) | -25.8% (inactive) | 84.2 | -86.5% (inactive) | 132 | 0.537 | -1.18 | 0.127 | 13.2% (inactive) | -0.347 (inactive) | -5.8e-05 (inactive) | 0.00675 (inactive) | inactive | 23% (inactive) | 18.8% (inactive) | 40.5% (inactive) |
| O=C(NCCN1CCCCC1)c1ccc(=O)oc1 | 586 | -3% (inactive) | -8.2% (inactive) | 90.9 | -0.3% (inactive) | 130 | 0.13 | 0.819 | -0.401 | 4.37% (inactive) | -0.482 (inactive) | -5.1e-05 (inactive) | 0.00918 (inactive) | inactive | -5.06% (inactive) | 3.93% (inactive) | 3.77% (inactive) |
| O=C(Nc1ccccn1)NC(C(F)(F)F)C(F)(F)F | 669 | -2.9% (inactive) | -15.1% (inactive) | 118 | -56% (inactive) | 139 | 0.555 | 0.584 | 0.451 | 9.91% (inactive) | -0.472 (inactive) | -0.000163 (inactive) | 0.00603 (inactive) | inactive | 12.6% (inactive) | 0.13% (inactive) | 5.13% (inactive) |
| CC(=O)C1=C(O)C(=O)N(c2ccc(C(=O)O)cc2)C1c1ccccc1 (stereo not drawn) | 669 | 4.5% (inactive) | 10.3% (inactive) | 101 | -53.3% (inactive) | 112 | 1.33 | -0.568 | -0.179 | 2.46% (inactive) | -0.428 (inactive) | -5.9e-06 (inactive) | 0.00575 (inactive) | inactive | -2.45% (inactive) | 16.8% (inactive) | 17.1% (inactive) |
| CN(CC(O)COc1ccc(OCC(O)CN(C)C2CCCCC2)cc1)C1CCCCC1 (stereo not drawn) | 605 | -1.3% (inactive) | -434% (inactive) | 67 | -149% (inactive) | 120 | -0.395 | 0.402 | 1.26 | 11.3% (inactive) | -0.384 (inactive) | -3e-05 (inactive) | 0.00666 (inactive) | inactive | 3.04% (inactive) | -47.8% (inactive) | 52.7% (active) |
| Cc1cc(C)n(C(=O)CNC(=O)C2COc3ccccc3O2)n1 (stereo not drawn) | 659 | -7.8% (inactive) | -13.6% (inactive) | 105 | -92.7% (inactive) | 124 | 0.273 | -1.59 | 0.636 | 3.66% (inactive) | -0.393 (inactive) | -4.6e-05 (inactive) | 0.00449 (inactive) | inactive | 15.9% (inactive) | 15.9% (inactive) | 20.1% (inactive) |
